Only some compounds are listed: those with a hit (about 1.4% of all), similar ones and a draw of the others.
IL1B cytotox: cytotoxicity in IL-1B stimulated HUVEC, primary screen, cytotoxicity control for IL-1B NFkB translocation project, imaging, Hoechst nuclear count, IL-1B stimulus; HUVEC cell count loss; AID 845, 2007; 0.41% of 94,000 active; cell count reduction, % at 2 µM;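 active means cell count reduction more than 3 SD above the screen-wide mean, cut at about 70% in these data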;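 further: normalized per plate to untreated control cells as the no-loss baseline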
NFkB transloc pot: enhancers of NFkB p65 translocation in HUVEC – imaging, IL-1B stimulus, high-content imaging, primary screen. activation, % at 2 µM. AID 819, 2007. HUVEC IL-1B NFkB p65 nuclear translocation imaging. 0.3% of 94,000 active;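 active means activation above 40%, about the mean plus 3 SD, also judged a hit on visual image review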;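 further: percent activation is computed from the nuclear over cytoplasmic p65 intensity ratio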
Phagocytosis inh: inhibitors of macrophage phagocytosis, primary screen, imaging, J774A.1 cells, IgG beads. J774A.1 macrophage IgG-bead phagocytosis. inhibition, % at 5 µM. 0.07% of 110,000 active. AID 1029, 2008;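 active means inhibition above the mean of the plate negative controls plus 5 SD, cut at about 13% in these data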;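 further: phagocytic index as fraction of beads internalized from green versus red external bead signal; plate controls were DMSO negative control for no effect and cytochalasin-D positive control for full effect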
Pyk2 oligo antag: antagonists of Pyk2 self-association, primary screen, Q293 cells, FERM NanoBiT luminescence, HTS. z-score (the deposit names both 25 µM and 10 µM). stronger effect = lower value. 0.83% of 99,000 active;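 active means Z-score of -3 or lower, scaled per plate to the spread of control and sample wells; inactive means z-score above -3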;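 further: negative z-score means lost luminescence so less FERM oligomerization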
Target sequence (Q14289 whole entry, looked up): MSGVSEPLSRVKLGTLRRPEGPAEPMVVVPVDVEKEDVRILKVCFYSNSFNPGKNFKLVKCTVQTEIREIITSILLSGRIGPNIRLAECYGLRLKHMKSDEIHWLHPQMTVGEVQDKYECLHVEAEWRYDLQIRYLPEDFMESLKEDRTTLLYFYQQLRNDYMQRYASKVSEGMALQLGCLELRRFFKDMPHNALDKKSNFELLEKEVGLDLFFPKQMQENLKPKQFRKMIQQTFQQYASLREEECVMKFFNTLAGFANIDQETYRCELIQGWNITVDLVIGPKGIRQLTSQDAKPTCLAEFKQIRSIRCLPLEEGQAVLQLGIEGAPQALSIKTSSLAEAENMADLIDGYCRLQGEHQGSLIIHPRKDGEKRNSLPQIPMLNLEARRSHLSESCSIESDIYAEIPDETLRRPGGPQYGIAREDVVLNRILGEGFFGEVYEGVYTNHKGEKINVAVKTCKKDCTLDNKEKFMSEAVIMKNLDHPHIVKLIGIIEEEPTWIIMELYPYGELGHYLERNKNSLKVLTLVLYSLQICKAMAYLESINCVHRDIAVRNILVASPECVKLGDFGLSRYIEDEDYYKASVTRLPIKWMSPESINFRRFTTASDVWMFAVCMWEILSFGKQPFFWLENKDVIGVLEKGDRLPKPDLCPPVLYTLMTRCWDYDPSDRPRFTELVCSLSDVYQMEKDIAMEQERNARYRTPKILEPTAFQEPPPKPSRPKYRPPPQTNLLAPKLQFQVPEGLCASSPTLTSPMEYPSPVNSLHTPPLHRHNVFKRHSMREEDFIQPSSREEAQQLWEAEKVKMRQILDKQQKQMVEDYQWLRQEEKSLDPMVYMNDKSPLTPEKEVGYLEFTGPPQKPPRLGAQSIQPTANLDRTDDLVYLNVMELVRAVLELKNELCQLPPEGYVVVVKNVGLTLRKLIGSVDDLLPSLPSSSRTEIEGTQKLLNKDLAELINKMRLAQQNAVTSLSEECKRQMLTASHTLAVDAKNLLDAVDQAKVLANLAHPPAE
NFkB transloc inh: inhibitors of IL-1B driven NFkB p65 nuclear import, primary screen, imaging, HUVEC, IL-1B stimulus, high-content imaging; HUVEC IL-1B NFkB p65 nuclear translocation imaging; inhibition, % at 2 µM; 0.43% of 94,000 active; AID 796, 2007;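 active means inhibition above about 30% together with a positive call from visual inspection of the well image, limit read from the data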;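 further: nuclear over cytoplasmic p65 intensity ratio measured by imaging; 0% = IL-1B stimulated DMSO wells and 100% = unstimulated DMSO wells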
Starred values were filed as active, the others as inactive; x = no result given; [ ] = another dose, or the depositor's remark.

SMILES	IL1B cytotox	NFkB transloc pot	Phagocytosis inh	Pyk2 oligo antag	NFkB transloc inh
Cc1cc(C)n(CCc2nc(-c3ccc(C(C)(C)C)cc3)cs2)n1	x	x	-12	0.25	x
C=CCN(CC=C)CC(=O)Nc1ccc(S(N)(=O)=O)cc1	5	-42	x	0.29	42*
COc1ccc(OC)c(C2C3=C(CCCC3=O)Nc3c2c(=O)n(C)c(=O)n3C)c1 (stereo not drawn)	86*	22	1	0.08	-22
COC(=O)C1=C(N)N(c2ccccc2C(F)(F)F)C2=C(C(=O)CCC2)C1c1ccc2c(c1)OCO2 (stereo not drawn)	-31	10	-7	-4.3*	-10
CC1=C(C(=O)OCc2ccc3c(c2)OCO3)C(c2ccc(Cl)cc2)NC(=O)N1 (stereo not drawn)	22	-8	1	-3.2*	8
CN(C)C(=O)CN(C)S(=O)(=O)c1ccc(Cl)cc1	-5	-91	0	-0.22	91*
CN1/C(=C\C(=O)c2ccco2)c2ccccc2CC1(C)C	7	-35	0	-0.12	34*
CCCCCCSc1nsc(NC(=O)CC(C)C)n1	x	x	-4	x	x
Nc1nc(C2CCCN2S(=O)(=O)c2ccc(Cl)cc2)cs1 (stereo not drawn)	-28	23	-1	-3.2*	-23
COc1cccc(Cn2c(NCC(C)C)nc3c2c(=O)n(C)c(=O)n3C)c1	74*	27	x	-0.69	-27
O=C(NC1CCS(=O)(=O)C1)c1cn(-c2ccccc2)nc1-c1ccccc1 (stereo not drawn)	0	8	0	0.44	-8
COC(=O)C1=C(C)N(c2ccc(Cl)c(Cl)c2)C(=O)C1	-13	55*	x	-0.54	-55
O=C(N/N=C/C(Br)=C/c1ccccc1)c1n[nH]c2c1CCC2	16	-41	6	-1.9	40*
CCc1nnc(NC(=O)CCC(=O)N2CCCC2)s1	21	79*	0	0.35	-79
O=C(Nc1ccc2c(c1)OCCO2)C1CCN(S(=O)(=O)Cc2ccccc2)CC1	6	-5	0	0.04	5
N#Cc1ccc(CSc2nnc(-c3cnccn3)o2)cc1	-15	8	0	-0.78	-8
Cc1nn(-c2cc(N3CCCCC3)ccc2[N+](=O)[O-])c(=O)c2ccccc12	-22	8	x	-3.8*	-8
COc1ccc(OC)c(CNCCNC(=O)c2ccco2)c1	-11	-2	0	x	2
CC(Oc1ccc(F)cc1)C(=O)Nc1sc2c(c1C(=O)NCc1cccnc1)CCCC2 (stereo not drawn)	x	x	0	-3.1*	x
CC1=C(C(=O)Nc2ccccc2)C2(CCCCC2)C(C#N)=C(SCC(N)=O)N1	-85	8	0	-1.9	-8
CC(C(=O)Nc1ncn[nH]1)N1C(=O)c2ccccc2C1=O (stereo not drawn)	83*	23	x	0	-23
O=C(Nc1ccc2c(c1)OCO2)c1cccc(F)c1	90*	-12	2	1.3	12
O=C1CC(C2CCCO2)C(=O)N1Cc1ccccc1 (stereo not drawn)	-56	-19	69*	0.48	19
COc1ccc(N(Cc2ccccc2)S(=O)(=O)c2cccc(C(=O)NC3=NCCS3)c2)cc1	-13	0	x	-3.3*	0
Cc1ccc(OCC(=O)Nc2sc3c(c2C#N)CCC3)cc1	25	59*	0	-0.67	-59
SMILES	IL1B cytotox	NFkB transloc pot	Phagocytosis inh	Pyk2 oligo antag	NFkB transloc inh
Cc1ccc(O)c(-c2cc(C(F)(F)C(F)F)[nH]n2)c1	17	-15	0	-1.7	16
COc1ccnc(Oc2ccccc2)c1C(=O)N/C=N/OCc1ccc(F)cc1Cl	95*	-14	0	-0.55	14
Cc1ccc2nc(NC(=O)CN(C)S(=O)(=O)c3ccc(Br)s3)sc2c1	29	-38	-1	-0.65	38*
CCN(CC)S(=O)(=O)c1ccc(Cl)c(NC(=O)CSc2nnc(-c3cccs3)o2)c1	x	x	-6	x	x
COc1ccccc1NC(=O)C(C)NS(=O)(=O)c1ccccc1 (stereo not drawn)	73*	-8	x	-0.02	8
CC1CC(=O)C2=C(C1)Nc1ncnn1C2c1ccccc1 (stereo not drawn)	-8	0	0	0.84	0
Cc1onc(-c2ccccc2)c1C(=O)Nc1nc2c(s1)C(=O)CC(C)(C)C2	5	-3	-1	-3.8*	3
CN(C)Cc1cnc2ccc(Cl)cn12	87*	-97	-3	0.07	97*
O=C1CC(C(=O)Nc2ccccc2)C2(CCCCC2)O1 (stereo not drawn)	7	9	0	0.28	-9
O=c1[nH]c2ccc(Cl)cc2c(-c2ccccc2)c1CN1CCOCC1	-3	113*	x	-0.06	-113
COc1cccc2c1OC1(C)CC2N(C(=O)c2ccco2)C(=S)N1c1ccc(F)cc1 (stereo not drawn)	x	x	0	0.72	x
CC(=O)NC1C(Oc2cccc(C)c2)OC2COC(c3ccco3)OC2C1O (stereo not drawn)	x	x	-12	x	x
COc1ccc(CCNC(=O)C2CC(=O)N(C3CCCCCCC3)C2)cc1OC (stereo not drawn)	-8	-7	-1	0.4	7
O=C(Oc1ccc(F)cc1C(=O)/C=C/c1cccs1)c1cccc([N+](=O)[O-])c1	60	-31	x	0.35	31*
O=C(CSc1nnc(CNc2ccc(F)cc2)n1Cc1ccco1)N1CCCC1	x	x	0	-0.25	x
COCc1cc(Sc2c(Cl)cccc2Cl)nc(-c2ccccc2)n1	88*	7	0	-1.1	-7
COc1ccc(CC(=O)OCN2C(=O)c3ccccc3C2=O)cc1	-18	-2	-1	1.4	2
O=S(=O)(/C=C/c1ccccc1)Oc1ccccc1	-17	9	166*	0.01	-9
COCc1cc(C)nc(SCC(=O)Nc2cccc3cccnc23)c1C#N	19	2	-1	x	-2
O=C(O)Cc1csc(NC(=O)c2ccco2)n1	-17	-12	3	1.1	12
CCOC(=O)c1nn(-c2ccccc2F)c(-c2ccccc2)c1C(=O)c1ccccc1	2	10	x	-4*	-10
O=C(O)CC1Sc2ccccc2NC1=O (stereo not drawn)	x	x	-1	-0.21	x
O=C(CCc1nc2ccccc2[nH]1)Nc1ccc2c(c1)OCO2	0	-43	x	0.39	44*
Cc1n[nH]c(C)c1CCc1nc2c3ccccc3nc(SCC(=O)Nc3ccccc3F)n2n1	86*	-9	-1	-1.2	9
Cc1cc(C)c(O)c(-c2cc(C(=O)Nc3ccc(S(=O)(=O)N4CCOCC4)cc3)[nH]n2)c1	1	7	0	-3.2*	-7
Cc1ccc(NC(=O)CN(c2ccc3c(c2)OCO3)S(=O)(=O)c2c(C)n[nH]c2C)cc1	-9	5	x	x	-5
COc1ccc(-n2nc(C(=O)c3cccs3)cc(-c3nc4ccccc4[nH]3)c2=N)cc1	4	5	x	-3.3*	-5
O=C1c2[nH]nc(-c3ccccc3O)c2C(c2cccc(O)c2)N1Cc1ccco1 (stereo not drawn)	2	12	1	-2.5	-12
